The panel holds about 83,000 compounds, 20% with a hit somewhere; the sample as a whole holds those more often.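 Note: values are percent growth. 100 is the growth of untreated cells, values between 100 and 0 indicate rising inhibition; between -100 and 0 indicates cell death.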 Unmarked numbers belong to inactive results. Activity calls are given as the source filed them. How the source made its calls: active means growth percent below 10; inactive means the rest.

Among the test systems are SN12C renal; UO-31 renal; TK-10 renal; ACHN renal; CAKI-1 renal; A498 renal; CCRF-CEM leukemia; MOLT-4 leukemia; SR leukemia.
What all share (assay): NCI-60 one-dose screen, 48 h (100 = growth as untreated, 0 = no growth, -100 = all killed)
What all share (details): 10 µM

As for `CC(C)(Cl)CCC1=C(Cl)C(=O)c2ccccc2C1=O`, the growth with SN12C renal was 79.9%; with UO-31 renal it was 36.5%; with TK-10 renal it was 124%; in the test with ACHN renal, 26.3%; in the test on CAKI-1 renal it was 96%; in the test on A498 renal, 27.4%. Further, the growth in the test on CCRF-CEM leukemia is -33.9% (active); with MOLT-4 leukemia, -16.2% (active); in the test with SR leukemia, -25.3% (active).

As for `Cc1ccc(C)c(C(O)(c2cc(C)ccc2C)C2(O)CCCCC2)c1`, the growth with SN12C renal was 96.8%; in the test with UO-31 renal it was 87.7%; with TK-10 renal, 89.8%; with ACHN renal, 89%; with CAKI-1 renal, 80.5%; in the test on A498 renal, 94.5%. Also, the growth in the test on CCRF-CEM leukemia was 94.3%; in the test on MOLT-4 leukemia, 71.5%; with SR leukemia, 85.1%.

With `COc1ccc(-c2nc(-c3nc4cc(Cl)c(F)cc4[nH]3)c3ccccn23)cc1`, the growth with SN12C renal was 66.3%; in the test on UO-31 renal, 28%; with TK-10 renal, 64.7%; with ACHN renal it was 79.1%; with CAKI-1 renal it was 67.1%; in the test with A498 renal it was 32.4%. Further, the growth is 35.6% in the test with CCRF-CEM leukemia, 43.4% with MOLT-4 leukemia and 33.7% in the test on SR leukemia.

For `COc1cc(Cl)cc(-c2nn(-c3cccc(NC(=O)c4ccc(Cl)c(Cl)c4)c3)cc2-c2ccncc2)c1`, the growth in the test on SN12C renal was 69.6%; with UO-31 renal it was 43.5%; in the test on TK-10 renal it was 104%; with ACHN renal it was 63.9%; with CAKI-1 renal, 63.6%; with A498 renal, -0.943% (active). Besides, the values for the growth with CCRF-CEM leukemia, in the test with MOLT-4 leukemia and with SR leukemia were 59.2%, 54.9% and 43.6%, respectively.

With `COc1ccc(C2=Nc3c(C)nn(-c4ccccc4)c3NC(c3ccc(Oc4ccnc5cc(Cl)ccc45)c(OC)c3)C2)cc1` (configuration not stated), the growth in the test on SN12C renal was 72.5%; in the test with UO-31 renal, 53%; in the test with TK-10 renal, 129%; in the test with ACHN renal it was 76.4%; with CAKI-1 renal, 70.8%; with A498 renal, 54.2%. The figures for the growth in the test on CCRF-CEM leukemia, in the test with MOLT-4 leukemia and in the test on SR leukemia were 71.2%, 51.4% and -0.699% (active), respectively.

Take `COc1ccc(Cl)cc1-n1nnc(-c2nc3ccccc3[nH]2)c1N`: the growth was 94.3% in the test on SN12C renal; 71.9% in the test with UO-31 renal; 85.9% in the test on TK-10 renal; 51.4% in the test on ACHN renal; 67.7% in the test on CAKI-1 renal; 89.3% in the test with A498 renal. Further, the growth with CCRF-CEM leukemia was 104%; in the test on MOLT-4 leukemia, 98.5%; in the test on SR leukemia, 71.8%.

`COc1cc(-c2nc(Nc3nc4ccccc4s3)[nH]c(=O)c2C#N)cc(OC)c1O`: the growth was 102% with SN12C renal; 88.1% in the test on UO-31 renal; 112% with TK-10 renal; 102% in the test on ACHN renal; 113% with CAKI-1 renal; 103% in the test on A498 renal. Moreover, the growth in the test with CCRF-CEM leukemia is 103%; in the test with MOLT-4 leukemia, 94.7%; in the test with SR leukemia, 108%.

For `CCCCCCCCCCCCCCCC(=O)OC1[C@@H](OC(=O)CCCCCCCCCCCCCCC)[C@@H](C(=O)N[C@@H](CCCCN)C(=O)OC)O[C@H]1n1cnc2c(=O)[nH]c(NC(=O)C(C)C)nc21` (some centres not stated), the growth in the test with SN12C renal was 105%; with UO-31 renal it was 87.1%; with TK-10 renal, 101%; with ACHN renal, 102%; in the test with CAKI-1 renal, 94%; with A498 renal, 98.1%. Further, the growth is 86% in the test on CCRF-CEM leukemia, 93.4% in the test with MOLT-4 leukemia and 9.69% (active) with SR leukemia.

Consider `COc1cc(Nc2ccnc(NCCCNc3ccnc4cc(Cl)ccc34)n2)cc(OC)c1`, for which the growth in the test with SN12C renal was 22.6%; in the test on UO-31 renal, -74.8% (active); in the test with TK-10 renal it was -63.4% (active); with ACHN renal it was -58.1% (active); in the test on CAKI-1 renal, -3.88% (active); in the test on A498 renal it was 14.9%. The growth with CCRF-CEM leukemia was -5.06% (active); with MOLT-4 leukemia, -39.6% (active); in the test with SR leukemia it was -21.6% (active).

With `COc1ccc(-c2nn(-c3cccc(NC(=O)c4ccc(Cl)c(Cl)c4)c3)cc2-c2ccncc2)cc1Cl`, the growth is 86.7% in the test with SN12C renal; 47.6% in the test on UO-31 renal; 85% in the test on TK-10 renal; 78.8% with ACHN renal; 73.1% in the test on CAKI-1 renal; 54.7% in the test with A498 renal. In addition, the growth in the test on CCRF-CEM leukemia is 61.7%; in the test with MOLT-4 leukemia, 62.7%; in the test on SR leukemia, 24.3%.

For `CCN(CC)CCSCCN(CC)CC`, the growth was 101% in the test on SN12C renal; 97.1% in the test with UO-31 renal; 103% in the test with TK-10 renal; 99% with ACHN renal; 98% with CAKI-1 renal; 89.4% in the test on A498 renal. Also, the figures for the growth in the test with CCRF-CEM leukemia, in the test with MOLT-4 leukemia and in the test with SR leukemia were 91.9%, 105% and 98.5%, respectively.

In the case of `Clc1ccc(/C=C2\CCCC3=C2N=C2SC=NN2C3c2ccc(Cl)cc2)cc1` (configuration not stated), the growth in the test on SN12C renal was 104%; with UO-31 renal, 86.5%; in the test with TK-10 renal it was 112%; in the test with ACHN renal it was 103%; in the test on CAKI-1 renal, 106%; with A498 renal it was 81.7%. Moreover, the growth with CCRF-CEM leukemia was 86.6%; in the test on MOLT-4 leukemia, 99%; with SR leukemia it was 76.3%.

For the compound `O=C1/C(=C\c2ccc(F)cc2)CN(C(=O)c2ccccc2F)C/C1=C\c1ccc(F)cc1`, the growth with SN12C renal was -57.1% (active); with UO-31 renal, -72.6% (active); in the test on TK-10 renal it was 9.87% (active); with ACHN renal, -33.1% (active); in the test on CAKI-1 renal, -35.4% (active); in the test on A498 renal it was 47.5%. The growth in the test on CCRF-CEM leukemia was -16.4% (active); in the test on MOLT-4 leukemia, -1.83% (active); in the test on SR leukemia, -17.7% (active).

Source of the values: PubChem BioAssay (NCI).
